The target of assay [1] is Calcium and integrin-binding protein 1 (Homo sapiens) (UniProt Q99828). The assay can be described thus: Primary qHTS for Identification of Calcium Integrin Binding Protein 1 (CIB1) Competitor (AID 1508620).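 Note: GST tagged CIB1 binding a fluorescein labelled alphaIIb integrin peptide tracer; top concentration of the series differs between compounds.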 The essentials:
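Fluorescence polarization competition: CIB1-GST (1 uM final) preincubated with compound 15 min at room temperature, then FITC-labeled alphaIIb peptide (100 nM final) added for another 15 min. Polarization read at Ex 480/Em 540.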

Assay [2] is described as follows: Primary qHTS for inhibitors of nuclear receptor binding SET domain protein 2 (NSD2) in an isogenic RCH-ACV NSD2 p.E1099K mutant (9B) (AID 1645876). Note: nearly all actives have a fitted effect of over 70% in size. Note: potency is the fitted concentration of half-maximal effect. In general terms: In qHTS, concentration-response curves come from the screen itself.

Records with an inconclusive call do not appear. A call without a number means that no potency is given here. Active and inactive are the calls of the source. Calls come from the whole dose curve; as a rule, active = well fitted inhibition curve with a large enough effect; inconclusive = small, poorly fitted or top-dose-only effect; inactive = flat fitted curve, though single readings scatter.

Sequence of Calcium and integrin-binding protein 1 (Homo sapiens) (Q99828 whole entry, looked up): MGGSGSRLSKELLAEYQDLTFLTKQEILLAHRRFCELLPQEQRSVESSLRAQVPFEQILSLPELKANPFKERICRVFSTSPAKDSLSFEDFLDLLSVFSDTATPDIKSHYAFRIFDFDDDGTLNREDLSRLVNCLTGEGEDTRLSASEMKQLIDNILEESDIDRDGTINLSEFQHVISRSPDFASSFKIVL

As to `COC1C(OC(=O)/C=C/C=C/C=C/C=C/C(=O)O)CCC2(CO2)C1C1(C)OC1CC=C(C)C` (stereo unspecified), the Potency entry in assay [1] and in assay [2] was “inactive” throughout.

For `O=C1COC2(CCN(S(=O)(=O)c3ccc(-c4ccc5cccnc5c4)cc3)CC2)CN1C1CC1`, the Potency result in assay [1] and in assay [2] was “inactive” each time.

In the case of `O=c1cc(NCCCN[C@@H]2CCOc3c(Br)cc(Br)cc32)[nH]c2ccsc12`, in assay [1], the Potency result is “inactive”. Also, the Potency in assay [2] is 20.5 µM (active).

Source of the values: PubChem BioAssay (NCATS).
